Results as given in PMC4336329 (PLoS ONE, 2015).
The whole screen tested about 310,000 compounds, of which about 14,000 (4.5%) showed an effect of 50% or more. The effect is printed as a negative number. What follows is part of a selection rich in strong results, with near analogues and random picks from the rest.

Biological target: human ether-à-go-go-related gene (hERG) potassium channel (human, UniProt Q12809)
Assay: primary screen, population patch clamp on CHO cells stably expressing hERG; higher = less effect of the substance
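Further: peak tail current of the secondary pulse compared with the same well before compound.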

human ether-à-go-go-related gene (hERG) potassium channel, sequence (Q12809 whole entry, looked up): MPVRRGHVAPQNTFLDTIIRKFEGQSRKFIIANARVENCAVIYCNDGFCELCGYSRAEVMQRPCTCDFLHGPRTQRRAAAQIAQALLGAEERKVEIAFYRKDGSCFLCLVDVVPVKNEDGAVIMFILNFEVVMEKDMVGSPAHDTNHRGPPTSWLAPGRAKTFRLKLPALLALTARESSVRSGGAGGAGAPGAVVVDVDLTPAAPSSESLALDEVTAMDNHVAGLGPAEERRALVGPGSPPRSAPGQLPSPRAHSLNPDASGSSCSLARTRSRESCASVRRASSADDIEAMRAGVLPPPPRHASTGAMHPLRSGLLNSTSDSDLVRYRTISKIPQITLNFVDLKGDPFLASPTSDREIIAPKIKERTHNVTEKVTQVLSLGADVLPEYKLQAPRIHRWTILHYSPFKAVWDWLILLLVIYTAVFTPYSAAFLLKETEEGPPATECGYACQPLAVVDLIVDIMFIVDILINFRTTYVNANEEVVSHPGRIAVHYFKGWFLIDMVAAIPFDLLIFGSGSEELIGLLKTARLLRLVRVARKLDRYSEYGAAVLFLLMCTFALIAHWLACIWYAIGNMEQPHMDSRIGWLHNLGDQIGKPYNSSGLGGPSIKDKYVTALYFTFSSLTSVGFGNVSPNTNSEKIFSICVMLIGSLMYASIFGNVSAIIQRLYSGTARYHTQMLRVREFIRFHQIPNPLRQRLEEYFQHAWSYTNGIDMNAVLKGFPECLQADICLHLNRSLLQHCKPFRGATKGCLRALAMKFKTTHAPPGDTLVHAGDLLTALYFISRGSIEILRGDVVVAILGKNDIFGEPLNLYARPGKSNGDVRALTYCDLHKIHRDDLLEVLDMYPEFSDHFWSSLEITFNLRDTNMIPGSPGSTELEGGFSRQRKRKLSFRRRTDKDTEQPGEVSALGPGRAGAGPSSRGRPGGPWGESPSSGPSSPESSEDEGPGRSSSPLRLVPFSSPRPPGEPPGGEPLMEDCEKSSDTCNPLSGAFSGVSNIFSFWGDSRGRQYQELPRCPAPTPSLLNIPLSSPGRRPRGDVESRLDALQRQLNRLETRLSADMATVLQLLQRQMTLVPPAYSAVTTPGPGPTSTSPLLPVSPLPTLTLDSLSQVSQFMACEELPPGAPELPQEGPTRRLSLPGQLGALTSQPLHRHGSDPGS

Compound	hERG current change (%, negative = inhibition) at 10uM [%]
COc1ccc(CCNC(=S)Nc2cc(C)ccc2C)cc1	-15.9
COc1ccc(/C=N/N2C(=O)C3C4C=CC(C4)C3C2=O)cc1[N+](=O)[O-] (stereo not drawn)	-6.14
O=C1Nc2ccc([N+](=O)[O-])cc2OC1CCN1CCN(c2ccccc2)CC1 (stereo not drawn)	-47.4
O=C(N/N=C/c1cccc(F)c1)c1csc2c1CCCC2	-30
Cc1cc(Nc2ccc3c(c2)OCCO3)n2ncnc2n1	-42.7
Cc1ccc(C(=O)CN(CCC(=O)O)S(=O)(=O)c2ccc([N+](=O)[O-])cc2)cc1	-25.7
COc1ccc(-c2nnc(OCc3ccccc3)c3ccccc23)cc1	1.82
C=CCn1cc(C(=O)NCCCOC)c(=O)c2cc(S(=O)(=O)N3CCC(C)CC3)ccc21	-32.9
COc1ccc(F)cc1C(=O)C1CCCN(C(=O)CCc2ccccn2)C1 (stereo not drawn)	2.48
C=CCn1c(SCC(=O)Nc2ccccc2F)nc2ccccc2c1=O	5.56
O=C(NCCCn1ccnc1)/C(=C/c1ccccc1)NC(=O)c1ccccc1	-70.3
C=CCOc1ccc(-c2nc3c(c(=O)[nH]c(=O)n3CCC)n2CCCC)cc1	-5.34
O=C1CC[C@@H](CN(Cc2ccccn2)Cc2nc(-c3ccc(C(F)(F)F)cc3)no2)N1	-62.7
CC(=O)Nc1c(C(=O)C2CC2)oc2ccccc12	-7
Cc1sc2nc(SCC(=O)NCc3ccco3)n(-c3ccccc3)c(=O)c2c1C	8.63
Cc1ccc(NC(=O)CSc2nnc(-c3cccnc3)n2CCN2CCCCC2)cc1	-69
Cc1ccc(C)c(NS(=O)(=O)c2cc(C(=O)NCC3CCCO3)ccc2C)c1 (stereo not drawn)	-47.7
CN1CCN(c2ccc(NC(=O)c3ccc4c(c3)OCCO4)cc2Cl)CC1	-81.2
COc1ccc2oc(-c3ccccc3)c(C(=O)N3CCOCC3)c2c1	-8.44
O=C(CN1CCCC1)Nc1ccc(Cl)cc1C(F)(F)F	0.32
O=S(=O)(c1cccs1)N1CCN(Cc2ccccc2)CC1	-14
CN(C)c1cccc(NC(=O)c2ccco2)c1	-73.3
CCNC(=S)N1CCC(c2nc3ccccc3s2)CC1	-25.7

Compound	hERG current change (%, negative = inhibition) at 10uM [%]
Cl.O=C(CN1CCC(NC(=O)c2ccccc2Cl)CC1)NCc1ccco1	-2.98
CCN1CCN(c2ccc(S(=O)(=O)N3CCCCC3)cc2NC(=O)c2ccc(OC(F)F)cc2)CC1	-57.2
Cc1sc2ncnc(Sc3nnnn3-c3ccc(Cl)cc3)c2c1C	11.2
Cc1cccnc1NC(=O)c1ccc(Cl)c(S(=O)(=O)N2CCCCCC2)c1	-65.5
COC(=O)c1cc(Cl)c(NC(=O)/C=C/c2ccc(Cl)cc2Cl)cc1OC	-10.9
Cc1ccc2c(c1)C(=O)N(CCCCO)C2=O	20.1
COc1cc2c(cc1OC)C(C)N(CCc1ccc(Cl)cc1)CC2.O=C(O)/C=C\C(=O)O (stereo not drawn)	-70.2
CCOC(=O)C1=C(C)Nc2ccccc2N/C1=N\S(=O)(=O)c1cccc(Cl)c1	0.773
Cc1[nH]c2ccc(OC(F)(F)F)cc2c1CCNCc1cccc([N+](=O)[O-])c1	-25.4
OC(CNCc1ccc(Cl)cc1)(c1ccccc1)c1ccc(F)cc1 (stereo not drawn)	-4.52
O=c1[nH]c2ccccc2cc1CN(c1ccccc1)S(=O)(=O)c1ccccc1	0.56
O=C(COC(=O)c1cc(-c2ccco2)nc2ccccc12)NCc1ccccc1	-11.3
CCOc1ccc(S(=O)(=O)N2CCCCC2)cc1NC(=O)CN1C(=O)NC(CC)(c2ccccc2)C1=O (stereo not drawn)	-15
CCc1ccc(NC(=O)C(=O)N/N=C(\C)CC(=O)NCCOC)cc1	-2.99
Cc1ccccc1N1CCN(Cc2nc(Cc3ccccc3)no2)CC1	9.18
CCCCNC(=O)c1ccc(CS(=O)(=O)c2ccc(OC)cc2)o1	-7
O=C(CNC1CCCCC1)Nc1ccc(S(=O)(=O)N2CCCCC2)cc1	2.13
C=CCN(C(=O)CCC(=O)Nc1cc(C)on1)C(C(=O)NC1CCCC1)c1ccc(Cl)cc1 (stereo not drawn)	-56.3
Cc1ccccc1S(=O)(=O)Cc1ccc(C(=O)N2CCN(c3ccccc3F)CC2)o1	-40.7
COc1ccc(C2(c3ccc(OC)cc3)NC(=O)N(CC(=O)Nc3ccccc3)C2=O)cc1	28.6
COc1ccc(NS(=O)(=O)c2ccc(C)c(C(=O)N(C)CC(=O)Nc3cccc(OC)c3)c2)cc1	-9.42
Cc1cccc(N(Cc2ccccc2)C(=O)c2cc(S(=O)(=O)N3CCOCC3)ccc2F)c1	-5.69
